These results are taken from PubChem BioAssay (NCI).

Among the test systems are T-47D breast; BT-549 breast; MDA-MB-435 melanoma; SW-620 colon; MCF7 breast; HCT-116 colon; HCC-2998 colon; KM12 colon.
What all share (experiment): NCI-60 one-dose screen, 48 h (100 = growth as untreated, 0 = no growth, -100 = all killed)
Conditions in all cases: 10 µM unless noted

Values joined by “and” are separate entries in the source; they are usually repeats but may differ in a detail not shown here. Identical values can stand only once. The panel holds about 83,000 compounds, 20% with a hit somewhere; the sample as a whole holds those more often.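 96-well plates, one dose, 48 hours. Percent growth reported; active if below 10.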 Active and inactive are the calls of the source.

In the case of `COc1ccc(Cn2cc(C(=O)Nc3cccnc3Nc3ccccc3)nn2)cc1`, the growth in the experiment on T-47D breast is 91.7% (inactive); with BT-549 breast, 86.9% (inactive); in the experiment with MDA-MB-435 melanoma, 96.5% (inactive); in the experiment with SW-620 colon it was 112% (inactive); with MCF7 breast, 91% (inactive); in the experiment on HCT-116 colon it was 103% (inactive). Moreover, the values for the growth in the experiment on HCC-2998 colon and in the experiment with KM12 colon were 88.5% (inactive) and 97.8% (inactive), respectively.

Turning to `CC(C)(C)c1cc(NC(=O)Nc2ccc(-c3cn4c(n3)sc3cc(OCCN5CCOCC5)ccc34)cc2)no1`, the growth in the experiment with T-47D breast is -33% (active) and -23.2% (active); in the experiment with BT-549 breast it was 4.32% (active) and 9.08% (active); in the experiment on MDA-MB-435 melanoma it was 65.1% (inactive) and 31.5% (inactive); with SW-620 colon, 49.9% (inactive) and 21.1% (inactive); with MCF7 breast, 9.99% (active) and 22.3% (inactive); in the experiment on HCT-116 colon, 8.69% (active) and 14.3% (inactive). The growth was 39.1% (inactive) and 56.4% (inactive) with HCC-2998 colon; 13.7% (inactive) and 9.16% (active) in the experiment with KM12 colon.

For `O=C(/C=C/c1ccc([N+](=O)[O-])cc1)c1ccccc1`, the growth in the experiment with T-47D breast was 60.2% (inactive); in the experiment on BT-549 breast it was 93.6% (inactive); in the experiment with MDA-MB-435 melanoma, 89.3% (inactive); with SW-620 colon it was 72.1% (inactive); in the experiment on MCF7 breast, 20.2% (inactive); with HCT-116 colon it was 17% (inactive). For the same compound, the results for the growth in the experiment with HCC-2998 colon and with KM12 colon were 102% (inactive) and 57% (inactive), respectively.

As for `O=C(Nc1ncc(Cc2cccc(C(F)(F)F)c2)s1)c1ccc(-n2cnnn2)cc1`, the growth was 44.7% (inactive) in the experiment on T-47D breast; 67.6% (inactive) in the experiment on BT-549 breast; 24% (inactive) in the experiment with MDA-MB-435 melanoma; 53.4% (inactive) with SW-620 colon; 28.7% (inactive) in the experiment with MCF7 breast; 42.4% (inactive) in the experiment with HCT-116 colon. Besides, the figures for the growth in the experiment on HCC-2998 colon and in the experiment on KM12 colon were 48.9% (inactive) and 28.8% (inactive), respectively.

Take `CCOc1ccc(N2C(N)=NC(N)=NC2(C)C)cc1`: the growth with T-47D breast is 38% (inactive) and 86% (inactive); in the experiment on BT-549 breast, 59.6% (inactive) and 83.4% (inactive); in the experiment on MDA-MB-435 melanoma, -42.8% (active) and 82.7% (inactive); with SW-620 colon, 16.2% (inactive) and 75.8% (inactive); in the experiment with MCF7 breast, 6.3% (active) and 88.3% (inactive); in the experiment with HCT-116 colon it was 21.4% (inactive) and 63.1% (inactive). The growth was 40.2% (inactive) and 112% (inactive) in the experiment on HCC-2998 colon; 25.1% (inactive) and 95.6% (inactive) in the experiment on KM12 colon.

Take `Cc1ccc(-c2nc([P+](c3ccccc3)(c3ccccc3)c3ccccc3)c(Nc3ccccc3)o2)cc1`: the growth in the experiment with T-47D breast is 8.18% (active); with BT-549 breast, 2.14% (active); in the experiment with MDA-MB-435 melanoma it was -32.9% (active); with SW-620 colon, -29.9% (active); in the experiment with MCF7 breast, 0.233% (active); in the experiment with HCT-116 colon, -22.2% (active). Also, the growth in the experiment with HCC-2998 colon was -51.5% (active); in the experiment with KM12 colon, -35.1% (active).

Take `N=c1c2c(-c3ccccc3)c(-c3ccccc3)oc2ncn1NC(=O)c1cccnc1`: the growth in the experiment on T-47D breast is 96.2% (inactive); in the experiment with BT-549 breast, 103% (inactive); with MDA-MB-435 melanoma it was 104% (inactive); in the experiment on SW-620 colon it was 106% (inactive); in the experiment with MCF7 breast, 98.5% (inactive); with HCT-116 colon it was 96.1% (inactive). Also, the figures for the growth with HCC-2998 colon and in the experiment on KM12 colon were 118% (inactive) and 95.6% (inactive), respectively.

In the case of `O=C1/C(=C/c2ccc(F)c(F)c2)CN(C(=O)C(Cl)Cl)C/C1=C\c1ccc(F)c(F)c1`, the growth in the experiment with T-47D breast was -46.2% (active); in the experiment on BT-549 breast, -98% (active); in the experiment on MDA-MB-435 melanoma, -94.8% (active); with SW-620 colon, -67.6% (active); with MCF7 breast, -55.2% (active); in the experiment with HCT-116 colon, -98.9% (active). Also, the growth with HCC-2998 colon was -83.4% (active); in the experiment with KM12 colon it was -89.2% (active).

Regarding `Nc1nc2c(s1)CCc1cn(S(=O)(=O)c3ccccc3)cc1-2`, the growth in the experiment with T-47D breast is 81.6% (inactive) and 111% (inactive); in the experiment on BT-549 breast it was 84% (inactive) and 109% (inactive); in the experiment on MDA-MB-435 melanoma, 91.1% (inactive) and 107% (inactive); in the experiment on SW-620 colon, 99.7% (inactive) and 99.3% (inactive); in the experiment with MCF7 breast, 93.4% (inactive) and 94.3% (inactive); with HCT-116 colon, 84.5% (inactive) and 100% (inactive). Further, the growth in the experiment on HCC-2998 colon is 111% (inactive) and 106% (inactive); in the experiment on KM12 colon, 94.6% (inactive) and 108% (inactive).

As for `N#Cc1ccccc1-c1ccc(Cn2c(-c3cscn3)nc3c(Cl)cccc32)cc1`, the growth was 56.3% (inactive) in the experiment with T-47D breast; 76.1% (inactive) in the experiment with BT-549 breast; 90.1% (inactive) with MDA-MB-435 melanoma; 87.6% (inactive) with SW-620 colon; 64.2% (inactive) with MCF7 breast; 51.2% (inactive) in the experiment with HCT-116 colon. For the same compound, the growth in the experiment on HCC-2998 colon is 93% (inactive); in the experiment with KM12 colon it was 77.1% (inactive).

Turning to `Cc1cc(N2CCCCC2)nc(NCc2cc(Nc3ccnc4cc(Cl)ccc34)ccc2F)n1`, the growth with T-47D breast was -60.6% (active); with BT-549 breast, 15.5% (inactive); in the experiment with MDA-MB-435 melanoma it was -86.7% (active); with SW-620 colon, -19.2% (active); in the experiment on MCF7 breast it was -37.5% (active); in the experiment with HCT-116 colon, -62.8% (active). The growth in the experiment with HCC-2998 colon is -16% (active); in the experiment on KM12 colon, 7.38% (active).

Turning to `Nc1ncc(-c2ccc3ncnc(N4CCc5ccc(Cl)cc54)c3c2)cc1C(F)(F)F`, the growth is 12% (inactive) in the experiment with T-47D breast; -2.6% (active) with BT-549 breast; 13.7% (inactive) in the experiment on MDA-MB-435 melanoma; 34.8% (inactive) in the experiment with SW-620 colon; 7.34% (active) in the experiment on MCF7 breast; 23.3% (inactive) in the experiment with HCT-116 colon. For the same compound, the growth in the experiment on HCC-2998 colon is 22.3% (inactive); in the experiment on KM12 colon, 13.4% (inactive).
